Assay results: PubChem BioAssay AID1159580 (chemical genetic matrix, 2015)
Out of some 5,500 compounds screened, about 2,000 (36%) were called active. Another 18% or so got no clear call; they are omitted. No stated cut-off is given here; in the data, active means normalized growth mostly below about 0.91 (no sharp cut-off); inconclusive means no clear call, values can overlap the other calls; inactive means mostly above about 0.92. The list shows a part of the results.

Experiment: chemical genetic growth profiling, strain panel (AID 1159580);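 further: tested at 20 µM; growth read once vehicle control cultures reached saturation at 30 °C; 1 = growth at the plate median or of vehicle wells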
Conditions: growth OD
[1] = S. cerevisiae deletion strains, locus YDL101C, strain DUN1, stronger effect = lower value
[2] = S. cerevisiae deletion strains, locus YHR030C, strain SLT2, stronger effect = lower value

Measured: normalized growth

C/C(=N/Nc1c(Cl)cc(Cl)cc1Cl)c1cc(F)ccc1OC(=O)c1ccccc1F
inactive: S. cerevisiae deletion strains, locus YAL013W, strain DEP1, stronger effect = lower value 0.99 | S. cerevisiae deletion strains, locus YBR229C, strain ROT2, stronger effect = lower value 0.978 | [1] 0.969 | S. cerevisiae deletion strains, locus YDL134C, strain PPH21, stronger effect = lower value 1.03 | S. cerevisiae deletion strains, locus YDR150W, strain NUM1, stronger effect = lower value 0.991 | S. cerevisiae deletion strains, locus YEL061C, strain CIN8, stronger effect = lower value 1.04 | S. cerevisiae deletion strains, locus YGR078C, strain PAC10, stronger effect = lower value 0.983 | [2] 1.04 | S. cerevisiae deletion strains, locus YHR087W, strain rtc3, stronger effect = lower value 0.978 | S. cerevisiae deletion strains, locus YJR043C, strain POL32, stronger effect = lower value 0.968 | S. cerevisiae deletion strains, locus YJR075W, strain HOC1, stronger effect = lower value 0.984 | S. cerevisiae deletion strains, locus YKL190W, strain CNB1, stronger effect = lower value 1.03 | S. cerevisiae deletion strains, locus YLR039C, strain RIC1, stronger effect = lower value 1.02 | S. cerevisiae deletion strains, locus YLR058C, strain SHM2 (second series), stronger effect = lower value 1.01 | S. cerevisiae deletion strains, locus YLR085C, strain ARP6, stronger effect = lower value 1.11 | S. cerevisiae deletion strains, locus YLR262C, strain YPT6, stronger effect = lower value 0.957 | S. cerevisiae deletion strains, locus YML094W, strain GIM5, stronger effect = lower value 1.01 | S. cerevisiae deletion strains, locus YMR219W, strain ESC1, stronger effect = lower value 0.966 | S. cerevisiae deletion strains, locus YMR263W, strain SAP30, stronger effect = lower value 0.996 | S. cerevisiae deletion strains, locus YNL128W, strain TEP1, stronger effect = lower value 1.03 | S. cerevisiae deletion strains, locus YNL153C, strain GIM3, stronger effect = lower value 0.953 | S. cerevisiae deletion strains, locus YNL298W, strain CLA4 (second series), stronger effect = lower value 1.07 | S. cerevisiae deletion strains, locus YNL322C, strain KRE1, stronger effect = lower value 1.01 | S. cerevisiae deletion strains, locus YNR030W, strain Alg12, stronger effect = lower value 1.03 | S. cerevisiae deletion strains, locus YOL006C, strain TOP1, stronger effect = lower value 1.06 | S. cerevisiae deletion strains, locus YPL055C, strain LGE1, stronger effect = lower value 0.981 | S. cerevisiae deletion strains, locus YPL241C, strain CIN2, stronger effect = lower value 0.972 | S. cerevisiae deletion strains, locus YPR135W, strain CTF4, stronger effect = lower value 0.962 | S. cerevisiae strains, strain wild type, stronger effect = lower value 1.03

CSC(=NNc1ccccc1)NC(=O)c1c(Cl)cccc1Cl
active: S. cerevisiae deletion strains, locus YLR113W, strain HOG1, stronger effect = lower value 0.738 | S. cerevisiae deletion strains, locus YPL256C, strain CLN2, stronger effect = lower value 0.814
inactive: S. cerevisiae deletion strains, locus YAR019C, strain CDC15, stronger effect = lower value 0.972 | S. cerevisiae deletion strains, locus YBL105C, strain PKC1, stronger effect = lower value 0.967 | S. cerevisiae deletion strains, locus YBR135W, strain CKS1, stronger effect = lower value 0.967 | S. cerevisiae deletion strains, locus YBR136W, strain MEC1, stronger effect = lower value 0.972 | S. cerevisiae deletion strains, locus YBR160W, strain CDC28, stronger effect = lower value 0.967 | S. cerevisiae deletion strains, locus YDL017W, strain CDC7, stronger effect = lower value 0.981 | S. cerevisiae deletion strains, locus YDL028C, strain MPS1, stronger effect = lower value 0.975 | [1] 0.974 | S. cerevisiae deletion strains, locus YDL108W, strain KIN28, stronger effect = lower value 0.963 | S. cerevisiae deletion strains, locus YDL132W, strain cdc53, stronger effect = lower value 0.98 | S. cerevisiae deletion strains, locus YDL214C, strain PRR2, stronger effect = lower value 0.89 | S. cerevisiae deletion strains, locus YDR052C, strain DBF4, stronger effect = lower value 0.975 | S. cerevisiae deletion strains, locus YDR054C, strain cdc34, stronger effect = lower value 0.961 | S. cerevisiae deletion strains, locus YDR226W, strain ADK1, stronger effect = lower value 0.969 | S. cerevisiae deletion strains, locus YDR477W, strain SNF1, stronger effect = lower value 0.923 | S. cerevisiae deletion strains, locus YER123W, strain YCK3, stronger effect = lower value 0.812 | S. cerevisiae deletion strains, locus YER133W, strain GLC7, stronger effect = lower value 0.918 | S. cerevisiae deletion strains, locus YFL009W, strain cdc4, stronger effect = lower value 0.972 | S. cerevisiae deletion strains, locus YFL029C, strain CAK1, stronger effect = lower value 0.958 | S. cerevisiae deletion strains, locus YFR003C, strain YPI1, stronger effect = lower value 0.971 | S. cerevisiae deletion strains, locus YFR019W, strain FAB1, stronger effect = lower value 0.904 | S. cerevisiae deletion strains, locus YFR028C, strain CDC14, stronger effect = lower value 0.967 | S. cerevisiae deletion strains, locus YGR040W, strain KSS1, stronger effect = lower value 0.887 | S. cerevisiae deletion strains, locus YGR052W, strain FMP48, stronger effect = lower value 0.951 | S. cerevisiae deletion strains, locus YGR092W, strain DBF2, stronger effect = lower value 0.82 | [2] 0.909 | S. cerevisiae deletion strains, locus YHR079C, strain IRE1, stronger effect = lower value 0.896 | S. cerevisiae deletion strains, locus YHR082C, strain KSP1, stronger effect = lower value 0.938 | S. cerevisiae deletion strains, locus YHR205W, strain SCH9, stronger effect = lower value 0.921 | S. cerevisiae deletion strains, locus YIL147C, strain SLN1, stronger effect = lower value 0.975 | S. cerevisiae deletion strains, locus YJL095W, strain BCK1, stronger effect = lower value 0.902 | S. cerevisiae deletion strains, locus YJL128C, strain PBS2, stronger effect = lower value 0.945 | S. cerevisiae deletion strains, locus YJL157C, strain FAR1, stronger effect = lower value 0.886 | S. cerevisiae deletion strains, locus YJR016C, strain ILV3, stronger effect = lower value 0.966 | S. cerevisiae deletion strains, locus YJR066W, strain TOR1 (second series), stronger effect = lower value 0.904 | S. cerevisiae deletion strains, locus YJR066W, strain TOR1, stronger effect = lower value 0.968 | S. cerevisiae deletion strains, locus YKL048C, strain ELM1, stronger effect = lower value 0.882 | S. cerevisiae deletion strains, locus YKL067W, strain YNK1, stronger effect = lower value 0.892 | S. cerevisiae deletion strains, locus YKL101W, strain HSL1, stronger effect = lower value 0.867 | S. cerevisiae deletion strains, locus YKL193C, strain SDS22, stronger effect = lower value 0.969 | S. cerevisiae deletion strains, locus YKL203C, strain TOR2, stronger effect = lower value 0.969 | S. cerevisiae deletion strains, locus YLR133W, strain CKI1, stronger effect = lower value 0.872 | S. cerevisiae deletion strains, locus YLR403W, strain SFP1, stronger effect = lower value 0.897 | S. cerevisiae deletion strains, locus YML070W, strain DAK1, stronger effect = lower value 0.806 | S. cerevisiae deletion strains, locus YMR001C, strain CDC5, stronger effect = lower value 0.965 | S. cerevisiae deletion strains, locus YMR205C, strain PFK2 (second series), stronger effect = lower value 0.887 | S. cerevisiae deletion strains, locus YMR277W, strain FCP1, stronger effect = lower value 0.975 | S. cerevisiae deletion strains, locus YNL006W, strain LST8, stronger effect = lower value 0.97 | S. cerevisiae deletion strains, locus YNL020C, strain ARK1, stronger effect = lower value 0.88 | S. cerevisiae deletion strains, locus YNL161W, strain CBK1, stronger effect = lower value 0.979 | S. cerevisiae deletion strains, locus YNL183C, strain NPR1, stronger effect = lower value 0.927 | S. cerevisiae deletion strains, locus YNL207W, strain RIO2, stronger effect = lower value 0.97 | S. cerevisiae deletion strains, locus YNL222W, strain SSU72, stronger effect = lower value 0.961 | S. cerevisiae deletion strains, locus YNL307C, strain MCK1 (second series), stronger effect = lower value 0.817 | S. cerevisiae deletion strains, locus YOL078W, strain AVO1, stronger effect = lower value 0.968 | S. cerevisiae deletion strains, locus YOL136C, strain PFK27, stronger effect = lower value 0.842 | S. cerevisiae deletion strains, locus YOR061W, strain CKA2, stronger effect = lower value 0.798 | S. cerevisiae deletion strains, locus YOR119C, strain RIO1, stronger effect = lower value 0.961 | S. cerevisiae deletion strains, locus YOR231W, strain MKK1, stronger effect = lower value 0.82 | S. cerevisiae deletion strains, locus YOR329C, strain SCD5, stronger effect = lower value 0.976 | S. cerevisiae deletion strains, locus YPL031C, strain PHO85, stronger effect = lower value 0.917 | S. cerevisiae deletion strains, locus YPL153C, strain RAD53, stronger effect = lower value 0.91 | S. cerevisiae deletion strains, locus YPL204W, strain HRR25, stronger effect = lower value 0.906 | S. cerevisiae deletion strains, locus YPL209C, strain IPL1, stronger effect = lower value 0.972 | S. cerevisiae deletion strains, locus YPR025C, strain CCL1, stronger effect = lower value 0.968 | S. cerevisiae deletion strains, locus YPR106W, strain ISR1, stronger effect = lower value 0.955 | S. cerevisiae deletion strains, locus YPR111W, strain DBF20, stronger effect = lower value 0.948 | S. cerevisiae deletion strains, strain NNK1, stronger effect = lower value 0.964 | S. cerevisiae deletion strains, strain TSCII, stronger effect = lower value 0.968
